Data as given in PubChem BioAssay AID504333 (National Center for Advancing Translational Sciences (NCATS), 2011).
Where “and” joins values, the source holds several entries; their conditions need not be identical. Equal values may be shown once. The whole screen tested about 360,000 compounds, of which about 16,000 (4.4%) were called active. Where a call stands in place of a potency, no number is given. Not shown: some 9% with an inconclusive outcome. Calls come from the whole dose curve; as a rule, active = well fitted inhibition curve with a large enough effect; inconclusive = small, poorly fitted or top-dose-only effect; inactive = no such curve, though single readings can be large or run the other way. For the sample, actives were picked, then their nearest neighbours and some compounds at random.

Target: Bromodomain adjacent to zinc finger domain protein 2B (Homo sapiens) (UniProt Q9UIF8)
Sequence (Q9UIF8 whole entry, looked up, the tested form may be a part): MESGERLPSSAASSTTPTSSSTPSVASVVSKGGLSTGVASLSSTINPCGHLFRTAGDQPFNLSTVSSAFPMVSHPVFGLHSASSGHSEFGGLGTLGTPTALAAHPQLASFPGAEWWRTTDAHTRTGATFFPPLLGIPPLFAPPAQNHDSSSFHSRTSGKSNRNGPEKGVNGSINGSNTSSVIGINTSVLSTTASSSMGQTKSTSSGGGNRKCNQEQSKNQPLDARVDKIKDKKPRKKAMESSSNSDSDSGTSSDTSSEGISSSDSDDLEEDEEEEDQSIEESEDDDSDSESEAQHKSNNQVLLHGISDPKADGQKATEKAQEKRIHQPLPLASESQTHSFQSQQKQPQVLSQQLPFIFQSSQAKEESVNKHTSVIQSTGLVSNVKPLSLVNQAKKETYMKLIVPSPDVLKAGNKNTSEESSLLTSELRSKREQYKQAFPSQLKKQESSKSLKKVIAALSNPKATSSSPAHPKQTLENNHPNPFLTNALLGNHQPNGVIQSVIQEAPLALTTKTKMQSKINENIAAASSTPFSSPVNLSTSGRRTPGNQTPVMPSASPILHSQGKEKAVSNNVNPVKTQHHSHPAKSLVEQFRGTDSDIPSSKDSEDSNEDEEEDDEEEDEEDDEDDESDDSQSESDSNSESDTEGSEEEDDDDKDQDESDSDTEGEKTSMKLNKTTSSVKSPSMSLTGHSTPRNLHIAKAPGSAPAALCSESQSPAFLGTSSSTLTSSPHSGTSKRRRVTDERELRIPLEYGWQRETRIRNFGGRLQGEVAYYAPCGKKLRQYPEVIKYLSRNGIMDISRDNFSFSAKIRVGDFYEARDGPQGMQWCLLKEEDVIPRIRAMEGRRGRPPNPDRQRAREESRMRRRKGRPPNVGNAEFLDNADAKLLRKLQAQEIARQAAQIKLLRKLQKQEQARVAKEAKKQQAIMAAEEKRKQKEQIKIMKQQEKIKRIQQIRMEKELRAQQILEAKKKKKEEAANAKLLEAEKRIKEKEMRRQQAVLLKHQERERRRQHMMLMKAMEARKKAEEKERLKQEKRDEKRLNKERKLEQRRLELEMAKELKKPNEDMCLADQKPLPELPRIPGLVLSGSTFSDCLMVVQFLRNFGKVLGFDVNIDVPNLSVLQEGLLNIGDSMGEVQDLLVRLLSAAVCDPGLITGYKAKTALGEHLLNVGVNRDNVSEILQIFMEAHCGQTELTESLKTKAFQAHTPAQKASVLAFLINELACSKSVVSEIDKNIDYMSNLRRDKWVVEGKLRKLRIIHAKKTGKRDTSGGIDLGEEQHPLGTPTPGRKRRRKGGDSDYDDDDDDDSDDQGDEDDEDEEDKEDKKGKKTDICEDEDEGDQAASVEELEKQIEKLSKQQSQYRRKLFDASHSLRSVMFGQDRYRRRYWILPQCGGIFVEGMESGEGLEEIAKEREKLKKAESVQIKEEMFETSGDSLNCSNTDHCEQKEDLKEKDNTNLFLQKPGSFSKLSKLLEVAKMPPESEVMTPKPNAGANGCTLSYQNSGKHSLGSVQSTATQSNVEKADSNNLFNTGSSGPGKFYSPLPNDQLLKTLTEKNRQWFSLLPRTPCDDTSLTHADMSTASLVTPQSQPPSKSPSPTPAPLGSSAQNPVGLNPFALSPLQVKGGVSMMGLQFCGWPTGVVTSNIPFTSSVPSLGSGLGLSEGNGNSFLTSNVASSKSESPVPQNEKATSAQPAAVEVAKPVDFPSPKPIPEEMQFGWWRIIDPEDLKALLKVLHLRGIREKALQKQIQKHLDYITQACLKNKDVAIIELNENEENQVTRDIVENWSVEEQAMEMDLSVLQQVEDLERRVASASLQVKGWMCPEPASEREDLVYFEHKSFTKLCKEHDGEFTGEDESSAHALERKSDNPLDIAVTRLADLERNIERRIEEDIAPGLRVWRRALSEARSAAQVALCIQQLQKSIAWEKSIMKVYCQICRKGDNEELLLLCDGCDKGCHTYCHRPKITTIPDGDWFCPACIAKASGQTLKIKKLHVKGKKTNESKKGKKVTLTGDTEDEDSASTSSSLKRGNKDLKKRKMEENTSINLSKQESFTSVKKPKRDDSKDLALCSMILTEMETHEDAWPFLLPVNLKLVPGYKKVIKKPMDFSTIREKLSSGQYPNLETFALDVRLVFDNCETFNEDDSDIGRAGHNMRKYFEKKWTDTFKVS
Test: qHTS Assay for Inhibitors of BAZ2B; note: nearly all actives have a fitted effect of over 60% in size
Details: AlphaScreen BAZ2B-H3K14Ac peptide displacement; series mostly up to 114 µM
Excerpt: BAZ2B (bromodomain adjacent to zinc finger domain, 2B) belongs to a family of ubiquitously expressed bromodomain containing proteins, which biological function has not yet been elucidated. […] The interaction of BAZ2B with ISWI mediated by the BAZ1 motif has recently been described. […] The protocol is based on the AlphaScreen (PerkinElmer) displacement assay developed by NCGC [5], but uses the peptide ligand Biot-H3K14Ac, a high affinity binding partner for BAZ2B, in an AlphaScreen format. Although AlphaScreen has significant advantages with its utility in a variety of epigenetic target assays, the primary screening data provided in this deposition should be used with caution due to the prevalence of screening artifacts. The top compound concentration tested was 110uM in this assay, which increases number of actives and potential artifacts. An AlphaScreen counterscreen is highly recommended to be run against any putative actives to eliminate non-specific artifacts. Alternatively, one can use other AlphaScreen assays in PubChem to filter out promiscuous hits. Eberharter, A. et al. ACF1 improves the effectiveness of nucleosome mobilization by ISWI through PHD-histone contacts. The EMBO journal 23, 4029-4039. 2004. PMID: 15457208 [2] Jones, M.H. et al. A novel family of bromodomain genes. Genomics 63, 40-45. 2000. PMID: 10662543 [3] Yasgar, et al. Compound Management for Quantitative High-Throughput Screening. JALA. 2008 Apr;13(2):79-89. PMID: 18496600 [4] Inglese, et al. Quantitative high-throughput screening: a titration-based approach that efficiently identifies biological activities in large chemical libraries. Proc Natl Acad Sci. 1;103(31):11473-8. 2006. PMID: 16864780 [5] Quinn et al. A chemiluminescence-based method for identification of histone lysine methyltransferase inhibitors. Mol Biosyst 6(5): 782-8. 2010. PMID: 20567762 [6] Baell,Holloway. New substructure filters for removal of pan assay interference compounds (PAINS) from screening libraries and for their exclusion in bioassays. J Med Chem. 53(7):2719-40. 2010. PMID: 20131845 NIH Molecular Libraries Probe Production Network [MLPCN] NIH Chemical Genomics Center [NCGC] Structural Genomics Consortium (SGC) NIH Grant: 5U54 MH084681-02
To each well of a 1,536w plate, 2ul of BAZ2B protein (final 50nM) and 1ul biotinylated histone peptide acetylated at Lys14 [b-H3(5-23)K14Ac] (final 50nM) were added in 1x PBS buffer, pH 7.4, containing 0.01% Tween-20, using a nanoliter dispenser. Formation of a protein-peptide complex proceeded at room temperature for 30 min. A Kalypsys pin-tool was employed to transfer 23 nL of library compound solution in DMSO to each well. Following a 30 min incubation of the protein-peptide complex with compounds at room temperature, a mixture of 40 ug/mL each streptavidin-coated donor and nickel chelate acceptor AlphaScreen beads (final 10 ug/mL) were added in a 1ul dispense for a final volume of 4ul. A brief centrifugation followed (1000rpm, 1 min) and were then incubated protected from the light for 20 min at room temperature. Plates were read on an EnVision multilabel plate reader using the 1,536 plate HTS AlphaScreen aperture (excitation time 80 ms, measurement time 240 ms).
Potency is the fitted concentration of half-maximal effect.

Compound | Potency
CCn1c2ccccc2c2cc(NC(=O)CNC)ccc21 | 56.2 µM (active)
Cc1ccc(NC(=O)C2CCN(S(=O)(=O)c3cc(-c4noc(C)n4)ccc3C)CC2)c(C)c1 | inactive
C=CS(=O)c1sc(Cl)c(N2CCOCC2)c1[N+](=O)[O-] (centres undefined) | 39.8 µM (active)
Cc1cc(N2CCN(S(=O)(=O)c3ccc(C)c(C)c3)CC2)c2ccccc2n1 | inactive
O=C(NCc1ccccc1)C(=O)NCC(c1ccco1)S(=O)(=O)c1ccc(Cl)cc1 (centres undefined) | inactive
COc1ccc(NC(=O)CSc2nc3ccccc3c(=O)n2C)cc1 | inactive
CCc1nc2nc(C)cc(Nc3ccc(F)c(Cl)c3)n2n1 | inactive
CC(C)(C)c1ccc(OC2=CS(=O)(=O)c3ccccc32)cc1 | inactive
COc1ccc(NC(=O)CCNS(=O)(=O)c2ccc3c(c2)CCCC(=O)N3)cc1Cl | inactive
CC(C)(C)C1C/C(=C/c2ccco2)C(=O)/C(=C/c2ccco2)C1 (centres undefined) | 25.1 µM (active)
Cc1ccc(NC(=O)Nc2ccccc2)c(Br)c1 | inactive
COc1ccc2ccccc2c1/C=N/NC(=O)c1cc(C)[nH]n1 | inactive
N/C(=N\OC(=O)Cc1ccc([N+](=O)[O-])cc1)c1ccccn1 | 50.1 µM (active)
CCOC(=O)Cc1csc(NC(=O)CSc2ccc(Br)cc2)n1 | inactive
NC(=O)N/N=C\c1cccs1 | inactive
COC(=O)c1scc(-c2ccc(C)cc2)c1S(=O)(=O)Nc1cc(Cl)c(OC)cc1OC | inactive
S=c1[nH]nc(-c2ccncc2)n1/N=C/c1ccccc1Cl | inactive
CCOC(=O)c1c(NC(=O)COc2cc(C)ccc2C(C)C)sc(C)c1C | inactive
Cc1cc(C(=O)N/N=C/c2cc([N+](=O)[O-])cc(C)c2O)n[nH]1 | 25.1 µM (active)
CCOC(=O)Cn1c(=O)n(-c2ccccc2OC)c2nc(-c3cccc(F)c3)nc(C(N)=O)c21 | inactive
O=c1[nH]c(=S)[nH]c2[nH]c(=S)[nH]c12 | 28.2 µM (active) and 22.4 µM (active)
CCOC(=O)c1c(-c2ccccc2)oc2ccc(OCC(N)=O)cc12 | inactive

Compound | Potency
COc1cc2ccccc2cc1C(=O)Nc1nc(C)c(C(C)=O)s1 | inactive
CCOC(=O)c1ccc(NC(=O)CCn2cnnn2)cc1 | inactive
Cc1nc(SCCOc2ccc(Cl)cc2)[nH]c(=O)c1Cc1ccccc1 | inactive
O=C(Nc1ccc(Br)cc1)c1ccc(Br)c(S(=O)(=O)NCc2ccccc2)c1 | inactive
CCOc1cc(/C=C(\C#N)c2nc(-c3cccs3)c(NC(C)=O)s2)ccc1O | inactive
CC(C)(C)C1CCc2c(sc(NC(=O)c3ccccc3F)c2C(=O)N2CCCCC2)C1 (centres undefined) | inactive
COc1ccc(CC(=O)N2CC(=O)Nc3ccc(Br)cc3C2c2ccc(F)cc2)cc1OC (centres undefined) | inactive
Cc1ccc(CN2CCCn3nc(C(=O)NCc4ccccc4Cl)cc3C2=O)cc1 | inactive
COc1ccc(OC)c(NC(=O)CN(C)CCOc2ccc(Br)cc2)c1 | inactive
OC(CNCCc1ccc(Cl)cc1Cl)COc1ccccc1 (centres undefined) | 70.8 µM (active)
CCOc1ccc(S(=O)(=O)N2CCCCCC2)c2ccccc12 | inactive
COc1ccc(CCNC(=O)Cn2c(=O)cc(C(F)(F)F)c3c(C)nn(C)c32)c(OC)c1 | inactive
CCCN(CCC)C(=O)Cn1c(=O)n(-c2ccc(Cl)cc2)c(=O)c2c3c(sc21)CCCCC3 | inactive
O=C(CN1C(=O)CCC1=O)Nc1ccc(S(=O)(=O)N2CCOCC2)cc1 | inactive
CCC(=O)N1CCc2cc(Br)cc(S(=O)(=O)CCC(=O)NCCc3ccc(OC)c(OC)c3)c21 | inactive
COc1ccc(NC(=O)c2sc(N)nc2-c2ccccc2)cc1 | inactive
COc1ccc(CCNC(=O)c2ccc(-n3c(C)cc4c3CCCC4)cc2)cc1OC | inactive
CCOC(=O)c1c(C)n(S(=O)(=O)c2ccc(C)cc2C)c2ccc(NS(=O)(=O)c3ccc(C)cc3C)cc12 | inactive
CCn1c(SCc2cccc(C(=O)O)c2)nnc1-c1ccc(Cl)cc1 | inactive
Cn1c(C(=O)Nc2cccc(C(F)(F)F)c2)cc2c(=O)n3ccccc3nc21 | inactive
O=[N+]([O-])c1c(NCCO)cc(Sc2nc3ccccc3s2)c2nonc12 | inactive
CCC1CN(S(=O)(=O)c2cc(-c3cc(C)no3)ccc2C)c2cc(C)ccc2O1 (centres undefined) | inactive

Compound | Potency
Oc1cc2c(cc1O)CN(C(=S)NCCc1ccc(Cl)cc1)CCC2 | 44.7 µM (active)
O=C(c1cc2c(s1)CCC2)N1CCN(c2ccccc2)CC1 | 56.2 µM (active)
Cc1ccc(NC(=O)COC(=O)CCc2nc3ccccc3n2-c2ccccc2)c(C)c1 | inactive
Cc1c(C)n(Cc2ccc(Cl)cc2)c2ccc(C(=O)NCCCN3CCOCC3)cc12 | 39.8 µM (active)
COc1cc2ccccc2cc1C(=O)Nc1cccc(-c2nc3ccccc3o2)c1 | inactive
CCCCc1nc2ccccc2c(NC(=O)CN2CCN(C)CC2)c1CCC | 50.1 µM (active)
COc1ccc2c(c1)c(N1CCCC1=O)c(C(=O)Nc1ccc(OC)c(Cl)c1)n2C | inactive
Cc1cc(NC(=O)CSc2nnc(Nc3ccccc3F)s2)no1 | inactive
CCN(CC)c1ccc(NC(=O)CN2CCN(CC(=O)Nc3ccc(Cl)cc3)CC2)cc1 | 20 µM (active)
COCc1ccc(CN2CCC(Oc3ccc(C(=O)NCc4ccccn4)cc3)CC2)o1 | inactive
Cc1cccc(NC(=O)c2cccc(S(=O)(=O)N3CCCC3)c2)n1 | inactive
Cc1cc(C)cc(NC(=O)CSc2nc3nccnc3c(=O)n2CCc2c[nH]c3ccccc23)c1 | inactive
COc1ccc(CCNC(=O)CCc2c(C)nc3c(c(C)nn3-c3ccc(C)c(C)c3)c2C)c(OC)c1OC | inactive
Cc1cccc(S(=O)(=O)c2cn(Cc3ccccc3)c3cc(N4CCOCC4)c(F)cc3c2=O)c1 | inactive
COc1cc(OC)c(NC(=O)c2cnc(N3CCCC3)nc2C)cc1Cl | inactive
CCc1cccc(NC(=O)CSc2nccn2C)c1 | inactive
O=C(Nc1ccccc1-c1ccccc1)c1ccccc1[N+](=O)[O-] | inactive
CSCCC(NC(=O)c1ccco1)C(=O)OCC(=O)Nc1ncc(Cl)c(C)c1Cl (centres undefined) | inactive
Cc1ccc(-n2ncc3c(N4CCC(C(N)=O)CC4)ncnc32)cc1 | inactive
COc1ccc(-c2nc(SCC(=O)N3CCCCC3C)n[nH]2)cc1 (centres undefined) | inactive
